Some test systems named below: RPMI-8226 leukemia; OVCAR-8 ovarian; OVCAR-5 ovarian; OVCAR-4 ovarian; SK-OV-3 ovarian; IGROV1 ovarian; OVCAR-3 ovarian; HS 578T breast; NCI/ADR-RES ovarian.
Common to all, as to assay: NCI-60 one-dose screen, 48 h (100 = growth as untreated, 0 = no growth, -100 = all killed)
Holding throughout (conditions): 10 µM

15 molecules from PubChem BioAssay (NCI) can be followed below.

SMILES strings stand for the structures. This is part of a sample that, as a whole, favours compounds with a hit. Of some 83,000 tested, about 20% had one in any assay.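 Testing used 96-well plates and a 48-hour single-concentration exposure. Example: -40 means 40% of the starting cells died.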 Unmarked numbers belong to inactive results. Calls of active or inactive are those of the source. The calls were made as follows: active = growth percent below 10; inactive = the rest.

`COc1cc(-c2nn(-c3ccc(NC(=O)NCCCNC(=O)c4ccccc4)cc3)cc2-c2ccncc2)ccc1Cl`: the growth with RPMI-8226 leukemia is -3.49% (active); in the experiment on OVCAR-8 ovarian, 20.6%; in the experiment with OVCAR-5 ovarian, 53%; in the experiment on OVCAR-4 ovarian, 44.4%; in the experiment with SK-OV-3 ovarian it was 23.8%; in the experiment on IGROV1 ovarian it was 38.1%. For the same molecule, the growth in the experiment with OVCAR-3 ovarian was 20.6%; in the experiment on HS 578T breast, 40%; with NCI/ADR-RES ovarian, 69.4%.

As for `CC(C)(C)c1nn(-c2ccccc2)c2c1CC1(CN2Cc2ccc(Cl)cc2)C(=O)c2ccccc2C1=O`, the growth with RPMI-8226 leukemia was 59.5%; in the experiment on OVCAR-8 ovarian, 105%; in the experiment with OVCAR-5 ovarian, 103%; with OVCAR-4 ovarian it was 72.9%; with SK-OV-3 ovarian, 93.3%; with OVCAR-3 ovarian it was 78.1%. The results for the growth with HS 578T breast and with NCI/ADR-RES ovarian were 110% and 84.3%, respectively.

As to `CC1=NN(C(=O)c2nn(-c3ccc(Cl)cc3)cc2O)C(=O)C1`, the growth in the experiment with RPMI-8226 leukemia was 13.7%; with OVCAR-8 ovarian, 29.4%; in the experiment with OVCAR-5 ovarian, 63.5%; in the experiment on OVCAR-4 ovarian, 29.9%; in the experiment with SK-OV-3 ovarian, 34%; with IGROV1 ovarian, 34.8%. Moreover, the growth with OVCAR-3 ovarian was -6.37% (active); in the experiment on HS 578T breast, 31.8%; in the experiment on NCI/ADR-RES ovarian, 31.6%.

With `O=C(CCC(C(=O)c1ccccc1)c1ccccc1)c1ccccc1` (stereo unspecified), the growth in the experiment on RPMI-8226 leukemia was 64.9%; in the experiment with OVCAR-8 ovarian it was 95.3%; with OVCAR-5 ovarian, 88%; with OVCAR-4 ovarian it was 91.2%; in the experiment with SK-OV-3 ovarian, 74.3%; in the experiment on IGROV1 ovarian, 79.3%. The growth in the experiment on OVCAR-3 ovarian is 72.3%; with HS 578T breast it was 80.1%; in the experiment on NCI/ADR-RES ovarian it was 38.3%.

On to `COC1=CC(=O)OC(c2ccc(OC)cc2)C1` (stereo unspecified), for which the growth in the experiment on RPMI-8226 leukemia is 111%; in the experiment with OVCAR-8 ovarian it was 105%; with OVCAR-5 ovarian it was 106%; in the experiment on OVCAR-4 ovarian, 106%; with SK-OV-3 ovarian, 117%; with OVCAR-3 ovarian it was 103%. For the same molecule, the figures for the growth in the experiment with HS 578T breast and with NCI/ADR-RES ovarian were 111% and 102%, respectively.

Regarding `Cc1c(C(N)=O)sc2c1c(=O)n(Cc1ccccc1)c1nnc(-c3ccc(Br)cc3)n21`, the growth with RPMI-8226 leukemia is 12.1%; with OVCAR-8 ovarian, 0.274% (active); in the experiment on OVCAR-5 ovarian, 48.6%; with OVCAR-4 ovarian, 40.2%; in the experiment with SK-OV-3 ovarian it was 33.2%; with OVCAR-3 ovarian, 49.5%. In addition, the growth with HS 578T breast is 73.6%; with NCI/ADR-RES ovarian, 6.12% (active).

Consider `CN(C)CCOc1cccc(NC2=C(Cl)C(=O)C(Nc3cccc(OCCN(C)C)c3)=C(Cl)C2=O)c1`, for which the growth is -46.9% (active) in the experiment with RPMI-8226 leukemia; -94.9% (active) in the experiment with OVCAR-8 ovarian; -53.9% (active) in the experiment with OVCAR-5 ovarian; -100% (active) in the experiment on OVCAR-4 ovarian; 94.9% in the experiment on SK-OV-3 ovarian; -76.6% (active) in the experiment on IGROV1 ovarian. The growth in the experiment on OVCAR-3 ovarian was -97.3% (active); in the experiment on HS 578T breast, 0.785% (active); with NCI/ADR-RES ovarian, 57.2%.

With `O=C(/C=C/C=C/c1c(C2CC2)nc2ccccc2c1-c1ccc(F)cc1)c1cccs1`, the growth with RPMI-8226 leukemia is -26.6% (active); with OVCAR-8 ovarian it was 18.1%; in the experiment on OVCAR-5 ovarian, 1.66% (active); with OVCAR-4 ovarian, 24%; with SK-OV-3 ovarian it was 42.6%; in the experiment on IGROV1 ovarian, 19.1%. The results for the growth in the experiment with OVCAR-3 ovarian, in the experiment with HS 578T breast and in the experiment with NCI/ADR-RES ovarian were -2.17% (active), 24.4% and 22.9%, respectively.

As to `O=C1/C(=C/c2cccc(F)c2)Cc2ccccc21`, the growth in the experiment with RPMI-8226 leukemia is 93.3%; in the experiment on OVCAR-8 ovarian it was 97.4%; in the experiment on OVCAR-5 ovarian it was 120%; in the experiment with OVCAR-4 ovarian, 97.5%; in the experiment with SK-OV-3 ovarian, 108%; with IGROV1 ovarian, 99.6%. In addition, the growth in the experiment on OVCAR-3 ovarian was 113%; in the experiment with HS 578T breast, 181%; in the experiment with NCI/ADR-RES ovarian, 102%.

As to `O=S(=O)(Oc1ccc(-c2ccc3sccc3c2)cc1)c1ccccc1`, the growth with RPMI-8226 leukemia is 107%; in the experiment with OVCAR-8 ovarian, 106%; in the experiment with OVCAR-5 ovarian, 97.3%; with OVCAR-4 ovarian, 103%; in the experiment on SK-OV-3 ovarian, 107%; with IGROV1 ovarian, 107%. Also, the growth with OVCAR-3 ovarian was 110%; in the experiment on HS 578T breast, 108%; with NCI/ADR-RES ovarian it was 103%.

Turning to `O=C1c2ccccc2C(=O)N1CCCCNc1ccccc1`, the growth was 30.5% in the experiment on RPMI-8226 leukemia; 101% with OVCAR-8 ovarian; 101% in the experiment on OVCAR-5 ovarian; 107% in the experiment on OVCAR-4 ovarian; 113% in the experiment with SK-OV-3 ovarian; 141% in the experiment on IGROV1 ovarian. The figures for the growth with OVCAR-3 ovarian, in the experiment with HS 578T breast and with NCI/ADR-RES ovarian were 91%, 103% and 103%, respectively.

`O=C(N/N=C/c1cc([N+](=O)[O-])ccc1O)c1cccc2ccccc12`: the growth was 21.5% in the experiment with RPMI-8226 leukemia; 22.8% in the experiment with OVCAR-8 ovarian; 47.2% with OVCAR-5 ovarian; 20.2% with OVCAR-4 ovarian; 41% with SK-OV-3 ovarian; 39.8% in the experiment on IGROV1 ovarian. The growth in the experiment on OVCAR-3 ovarian was 27.2%; in the experiment with HS 578T breast it was 64.1%; in the experiment on NCI/ADR-RES ovarian, 10.6%.

Take `S=C(SSC(=S)N(c1ccccc1)c1ccccc1)N(c1ccccc1)c1ccccc1`: the growth is 97.1% with RPMI-8226 leukemia; 89.8% in the experiment on OVCAR-8 ovarian; 111% in the experiment on OVCAR-5 ovarian; 113% in the experiment with OVCAR-4 ovarian; 100% with SK-OV-3 ovarian; 111% with IGROV1 ovarian. The growth in the experiment with OVCAR-3 ovarian is 102%; with HS 578T breast, 108%; with NCI/ADR-RES ovarian it was 105%.

Turning to `COc1cccc2ccc(CC(O)(c3ccccc3)c3ccccc3)nc12`, the growth in the experiment with RPMI-8226 leukemia is 90.7%; with OVCAR-8 ovarian, 91.5%; with OVCAR-5 ovarian, 115%; in the experiment with OVCAR-4 ovarian it was 51.2%; in the experiment on SK-OV-3 ovarian, 93.3%; in the experiment on OVCAR-3 ovarian it was 80.3%. Further, the growth with HS 578T breast is 103%; in the experiment on NCI/ADR-RES ovarian it was 94.4%.

Consider `C[C@]12CC[C@@H]3c4ccc(O)cc4CC[C@H]3[C@@H]1CC[C@@H]2NS(=O)(=O)c1ccc(C(F)(F)F)cc1`, for which the growth was 34.8% in the experiment on RPMI-8226 leukemia; 57% in the experiment on OVCAR-8 ovarian; 90.5% in the experiment on OVCAR-5 ovarian; 49.1% in the experiment on OVCAR-4 ovarian; 86.6% with SK-OV-3 ovarian; 30.5% in the experiment with IGROV1 ovarian. The growth in the experiment with OVCAR-3 ovarian was 35.4%; in the experiment on HS 578T breast, 72.7%; with NCI/ADR-RES ovarian, 53%.
